{"source": "PubChem BioAssay AID651742", "about": "(Broad Institute, 2012)", "note": "Out of some 5,600 compounds screened, about 780 (14%) were called active. About 3% were inconclusive and are not listed. Only a sample is shown. Values without a mark were called inactive.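 Rule for the calls: active = mean signal decrease across replicates above about 35% based on untreated-well scatter, with enough replicates individually passing (limit read from the data); inconclusive = no rule stated though some were filed; inactive = the rest.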", "data": [{"assay": "cytotoxicity in mouse NIH/3T3 fibroblasts, confirmation, cytotoxicity control for T. cruzi proliferation inhibitor project, cell-based, cherry-pick, single point (AID 651742);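 note: 0% = median of neutral control wells and 100% = median of positive control wells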", "settings": "NIH/3T3 viability, CellTiter-Glo ATP luminescence, 90 h; at 8.35 µM; stronger effect = higher value", "values": [{"smiles": "C[C@@H]1CN([C@@H](C)CO)C(=O)c2cc(NC(=O)Nc3ccc(C(F)(F)F)cc3)ccc2O[C@@H](C)CCCCO[C@H]1CN(C)C(=O)c1ccccc1", "cytotoxicity (signal decrease)": "23.5%"}, {"smiles": "C[C@@H]1CN([C@@H](C)CO)C(=O)c2cc(NC(=O)Nc3cccc4ccccc34)ccc2O[C@H]1CN(C)Cc1ccc(Cl)c(Cl)c1", "cytotoxicity (signal decrease)": "35.5% (active)"}, {"smiles": "C[C@H]1CN([C@@H](C)CO)S(=O)(=O)c2ccc(C3=CCCCC3)cc2O[C@@H]1CN(C)Cc1ccccc1", "cytotoxicity (signal decrease)": "119% (active)"}, {"smiles": "O=C(C1CC1)N1CCCCN2[C@H](CO)[C@H](c3ccc(-c4cccc(F)c4)cc3)[C@H]2C1", "cytotoxicity (signal decrease)": "2.61%"}, {"smiles": "CN(C)CC#Cc1ccc([C@H]2[C@H]3CN(S(=O)(=O)c4ccccc4F)CCCCN3[C@H]2CO)cc1", "cytotoxicity (signal decrease)": "20.2%"}, {"smiles": "C[C@@H]1CN([C@H](C)CO)S(=O)(=O)c2ccc(C3=CCCC3)cc2O[C@H]1CN(C)Cc1ccccc1F", "cytotoxicity (signal decrease)": "32%"}, {"smiles": "C[C@@H]1CN([C@@H](C)CO)S(=O)(=O)c2ccc(C#Cc3ccc(F)cc3)cc2O[C@H]1CN(C)C(=O)c1ccccn1", "cytotoxicity (signal decrease)": "30%"}, {"smiles": "CN(C)C(=O)c1ccc(-c2ccc([C@H]3[C@@H](CO)N4CCCCN(CC5CC5)C[C@H]34)cc2)cc1", "cytotoxicity (signal decrease)": "-1.46%"}, {"smiles": "OC[C@@H]1[C@H](c2ccc(C#Cc3ccccc3)cc2)[C@@H]2CN(Cc3cncnc3)CCCCN12", "cytotoxicity (signal decrease)": "41.5% (active)"}, {"smiles": "CC(C)CC#Cc1cnc2c(c1)C(=O)N([C@@H](C)CO)C[C@@H](C)[C@H](CN(C)C(=O)Cc1ccncc1)O2", "cytotoxicity (signal decrease)": "-12%"}, {"smiles": "C[C@H](CO)N1C[C@H](C)[C@H](CN(C)C(=O)Nc2ccc3c(c2)OCO3)Oc2ncc(C#Cc3cccc(F)c3)cc2C1=O", "cytotoxicity (signal decrease)": "66.2% (active)"}, {"smiles": "C[C@H]1CN([C@@H](C)CO)S(=O)(=O)c2ccc(C3=CCCC3)cc2O[C@@H]1CN(C)Cc1ccccc1", "cytotoxicity (signal decrease)": "42.4% (active)"}, {"smiles": "O=C(CN1CCOCC1)N1CCCCN2[C@@H](CO)[C@H](c3ccc(/C=C/c4ccccc4)cc3)[C@@H]2C1", "cytotoxicity (signal decrease)": "32.3%"}, {"smiles": "Cc1noc(C)c1S(=O)(=O)Nc1ccc2c(c1)C(=O)N([C@@H](C)CO)C[C@H](C)[C@@H](CN(C)C(=O)Nc1cccc3ccccc13)OCCCC[C@H](C)O2", "cytotoxicity (signal decrease)": "7.99%"}, {"smiles": "C[C@@H]1CCCCO[C@@H](CN(C)CC2CC2)[C@H](C)CN([C@H](C)CO)C(=O)c2cc(NC(=O)C3CCCCC3)ccc2O1", "cytotoxicity (signal decrease)": "-17.8%"}, {"smiles": "CNC[C@@H]1Oc2cc(C#CCC3CCCC3)ccc2S(=O)(=O)N([C@H](C)CO)C[C@H]1C", "cytotoxicity (signal decrease)": "-4.17%"}, {"smiles": "C[C@H]1CN([C@@H](C)CO)C(=O)c2cccc(NS(=O)(=O)c3cn(C)cn3)c2O[C@@H]1CN(C)CC1CCCCC1", "cytotoxicity (signal decrease)": "-8.55%"}, {"smiles": "CCCC#Cc1ccc([C@H]2[C@H](CO)N3CCCCN(C(=O)c4ccc5c(c4)OCO5)C[C@@H]23)cc1", "cytotoxicity (signal decrease)": "35.2% (active)"}, {"smiles": "C[C@H](CO)N1C[C@H](C)[C@H](CN(C)C(=O)C2CCCCC2)Oc2ncc(C#Cc3cccc(F)c3)cc2C1=O", "cytotoxicity (signal decrease)": "25.3%"}, {"smiles": "C[C@@H]1CN([C@H](C)CO)C(=O)c2cc(C#Cc3ccccn3)cnc2O[C@H]1CN(C)Cc1ccccc1", "cytotoxicity (signal decrease)": "-3.21%"}, {"smiles": "C[C@H]1CN([C@@H](C)CO)C(=O)c2cc(C#CC3CCCCC3)cnc2O[C@H]1CN(C)S(=O)(=O)c1ccccc1", "cytotoxicity (signal decrease)": "4.57%"}, {"smiles": "N#Cc1cccc(-c2ccc([C@H]3[C@H](CO)N4CCCCN(C(=O)Nc5cccc(F)c5)C[C@@H]34)cc2)c1", "cytotoxicity (signal decrease)": "32.4%"}, {"smiles": "C[C@H]1CCCCO[C@H](CN(C)Cc2ccccc2)[C@@H](C)CN([C@@H](C)CO)C(=O)c2cc(NC(=O)NC3CCCCC3)ccc2O1", "cytotoxicity (signal decrease)": "12.5%"}, {"smiles": "C[C@H]1CN([C@@H](C)CO)C(=O)Cc2cc(NC(=O)Cc3cn(C)c4ccccc34)ccc2O[C@@H]1CN(C)Cc1ccccc1", "cytotoxicity (signal decrease)": "-12.8%"}, {"smiles": "C[C@H]1CCCCO[C@@H](CN(C)S(=O)(=O)c2cccs2)[C@@H](C)CN([C@@H](C)CO)C(=O)c2cc(NS(=O)(=O)c3ccc(Cl)cc3)ccc2O1", "cytotoxicity (signal decrease)": "5.91%"}, {"smiles": "COc1ccc(C#Cc2cnc3c(c2)C(=O)N([C@@H](C)CO)C[C@H](C)[C@@H](CN(C)C(C)=O)O3)cc1", "cytotoxicity (signal decrease)": "-3.17%"}, {"smiles": "C[C@@H]1CN([C@H](C)CO)C(=O)c2cc(NS(=O)(=O)c3cccs3)ccc2O[C@@H](C)CCCCO[C@@H]1CN(C)S(=O)(=O)c1ccc(Cl)cc1", "cytotoxicity (signal decrease)": "-7.98%"}, {"smiles": "C[C@H](O)C#Cc1ccc([C@H]2[C@H]3CN(S(=O)(=O)Cc4ccccc4)CCCCN3[C@H]2CO)cc1", "cytotoxicity (signal decrease)": "10.3%"}, {"smiles": "C[C@H](CO)N1C[C@H](C)[C@H](CN(C)Cc2ccncc2)Oc2cc(-c3ccncc3)ccc2S1(=O)=O", "cytotoxicity (signal decrease)": "19.9%"}, {"smiles": "C[C@@H]1CCCCO[C@H](CN(C)C(=O)NC2CCCCC2)[C@H](C)CN([C@H](C)CO)C(=O)c2cc(NS(=O)(=O)c3ccc(Cl)cc3)ccc2O1", "cytotoxicity (signal decrease)": "-21.2%"}, {"smiles": "C[C@@H]1CN([C@H](C)CO)C(=O)c2cc(NS(=O)(=O)c3cccs3)ccc2O[C@@H](C)CCCCO[C@H]1CN(C)Cc1ccc(C(F)(F)F)cc1", "cytotoxicity (signal decrease)": "5.21%"}, {"smiles": "C[C@@H]1CN([C@H](C)CO)C(=O)c2cccc(NC(=O)NC3CCCCC3)c2O[C@H]1CN(C)Cc1ccc(C(F)(F)F)cc1", "cytotoxicity (signal decrease)": "-8.62%"}, {"smiles": "C[C@H](CO)N1C[C@H](C)[C@@H](CN(C)C(=O)Nc2cc(F)ccc2F)Oc2cc(C#CC3CC3)ccc2S1(=O)=O", "cytotoxicity (signal decrease)": "-4.87%"}, {"smiles": "C[C@H](CO)N1C[C@H](C)[C@@H](CN(C)S(=O)(=O)c2ccccc2)Oc2ncc(C#Cc3ccccc3F)cc2C1=O", "cytotoxicity (signal decrease)": "37.2% (active)"}, {"smiles": "COc1ccc(CN(C)C[C@H]2Oc3ccc(NS(=O)(=O)c4ccc(Cl)cc4)cc3CC(=O)N([C@@H](C)CO)C[C@H]2C)cc1", "cytotoxicity (signal decrease)": "12.2%"}, {"smiles": "C[C@@H]1CN([C@@H](C)CO)S(=O)(=O)c2ccc(-c3cccc(F)c3)cc2O[C@@H]1CN(C)S(=O)(=O)c1ccccc1", "cytotoxicity (signal decrease)": "46.5% (active)"}, {"smiles": "CC(=O)N(C)C[C@H]1Oc2cc(C#CCN(C)C)ccc2S(=O)(=O)N([C@@H](C)CO)C[C@@H]1C", "cytotoxicity (signal decrease)": "4.99%"}, {"smiles": "C[C@@H]1CN([C@@H](C)CO)S(=O)(=O)c2ccc(-c3ccncc3)cc2O[C@@H]1CN(C)C(=O)Nc1ccc(F)cc1", "cytotoxicity (signal decrease)": "-4.35%"}, {"smiles": "O=S(=O)(c1ccccc1)N1CC[C@@H]2[C@@H](CO)Nc3ccc(C#Cc4cccc(F)c4)cc3[C@@H]21", "cytotoxicity (signal decrease)": "33%"}, {"smiles": "OC[C@@H]1[C@H](c2ccc(C#CC3(O)CCCC3)cc2)[C@H]2CN(Cc3cncnc3)CCCCN12", "cytotoxicity (signal decrease)": "13.7%"}, {"smiles": "Cc1ccc(S(=O)(=O)N(C)C[C@H]2OCCCC[C@H](C)Oc3ccc(NC(=O)Cc4ccccc4)cc3C(=O)N([C@@H](C)CO)C[C@@H]2C)cc1", "cytotoxicity (signal decrease)": "-1.37%"}, {"smiles": "C[C@@H]1CN([C@@H](C)CO)S(=O)(=O)c2ccc(C#Cc3ccc(F)cc3)cc2O[C@H]1CN(C)C(=O)NC1CCCC1", "cytotoxicity (signal decrease)": "8.27%"}]}]}
